Screening data (PubChem BioAssay)
TMEM16A inh – TMEM16A chloride channel inhibitors, primary screen, cell-based, HTS | Anoctamin-1 (Mus musculus), Q8BHY3 | HEK293 TMEM16A/YFP iodide influx fluorescence, ionomycin | normalized B-score (activity score, 25-100; higher = stronger inhibition) at 10 µM | 310,000 compounds, 1.2% hits;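 active means ratio plate-corrected score three or more library SD toward inhibition, starting fluorescence score within five deviations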;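 further: score derived from kinetic fluorescence span divided by baseline fluorescence per well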
ANO1 activ – TMEM16A chloride channel activators or potentiators, primary screen, cell-based, HTS. Anoctamin-1 (Mus musculus), Q8BHY3. 340,000 compounds, 0.3% hits. HEK293 TMEM16A/YFP-H148Q/I152L, iodide quench fluorescence; hits give low values. B-score at 10 µM;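 active means fluorescence-ratio B-score plate-corrected deviation score at least 3 library SD below zero, with starting fluorescence score within 5 deviations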;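 further: channel opened by trigger with iodide after compound preincubation; score built on the fluorescence ratio of max minus min over baseline; more negative score means more quench and so TMEM16A activation or potentiation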
CHT PAM – CHT positive allosteric modulators, primary screen, cell-based, membrane potential dye, choline EC20. CHT-expressing cells; hits give high values; LV-AA mutant CHT in HEK293 cells. AID 488977, 2010. 310,000 compounds, 0.49% hits. B-score at 10 µM. High affinity choline transporter 1 (Homo sapiens), Q9GZV3;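 active means initial fluorescence not abnormally high and integrated response B-score, plate-corrected, over 3 SD above library mean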
Target sequence (Q9GZV3 whole entry, looked up): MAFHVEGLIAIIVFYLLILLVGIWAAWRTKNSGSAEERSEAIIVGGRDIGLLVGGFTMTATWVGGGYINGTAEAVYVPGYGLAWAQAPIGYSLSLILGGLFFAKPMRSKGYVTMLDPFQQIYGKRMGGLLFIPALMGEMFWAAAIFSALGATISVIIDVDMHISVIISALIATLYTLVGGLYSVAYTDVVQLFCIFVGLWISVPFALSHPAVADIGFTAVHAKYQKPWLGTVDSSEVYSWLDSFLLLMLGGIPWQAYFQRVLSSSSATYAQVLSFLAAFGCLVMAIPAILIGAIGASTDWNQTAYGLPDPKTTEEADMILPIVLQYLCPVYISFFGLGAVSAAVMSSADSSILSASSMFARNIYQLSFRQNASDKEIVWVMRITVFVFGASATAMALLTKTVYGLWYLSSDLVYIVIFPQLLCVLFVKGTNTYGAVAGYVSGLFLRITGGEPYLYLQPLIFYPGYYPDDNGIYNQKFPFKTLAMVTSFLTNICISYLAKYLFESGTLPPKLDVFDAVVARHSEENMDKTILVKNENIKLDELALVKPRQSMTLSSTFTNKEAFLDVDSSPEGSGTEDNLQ
CHT inh – inhibitors of human choline transporter CHT; High affinity choline transporter 1 (Homo sapiens), Q9GZV3; CHT-expressing cells, membrane potential dye, choline response; hits give low values; B-score at 10 µM; 310,000 compounds, 0.86% hits; AID 488975, 2010;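 active means B-score over 3 SD under the library average, and starting fluorescence ratio not unusually high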;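 further: choline stimulus applied at its EC90 after an EC20 pre-addition; B-score computed on integrated fluorescence ratio after choline addition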
Large screens that a line does not name were inactive. Sampled rows, rich in hits. Any-hit rate of the full collection: about 2.4%.

O=C(Nc1cccc(C(F)(F)F)c1)N(Cc1ccc(Cl)cc1)CC(O)C(F)(F)F (stereo not given)	TMEM16A inh 100
Cc1ccccc1NC(=O)COC(=O)[C@@H]1CCCN1C(=O)c1cccs1	none (no result: TMEM16A inh, CHT PAM, CHT inh)
CC(=O)N1c2c(cc(Br)cc2S(=O)(=O)N2CCCCC2)CC1C (stereo not given)	none
Cc1nn(-c2ccccc2)c2[nH]c(=O)cc(C(F)F)c12	none (no result: TMEM16A inh, CHT PAM, CHT inh)
Cc1c(N=Cc2nc3ccccc3[nH]2)c(=O)n(-c2ccccc2)n1C	ANO1 activ -13
O=c1[nH]c(Cn2nnc(-c3ccccc3)n2)nc2scc(-c3ccccc3)c12	none
CCOC(=O)Cc1c(Cl)c2ccccc2[nH]c1=O	none
Cc1ccccc1Cn1cnc2c([N+](=O)[O-])c(C)c(C)cc21	none
COc1ccc(N2C(=O)C3CCCN3C2c2ccc(C)o2)cc1Cl (stereo not given)	TMEM16A inh 25
CCN(CC)CCN(Cc1cc2cc3c(cc2[nH]c1=O)OCCO3)C(=S)NCCCN(C)C	none
Cc1ccc(NS(=O)(=O)c2cc([N+](=O)[O-])ccc2NNC(=S)Nc2cccc(Cl)c2)c(C)c1	TMEM16A inh 100
CCS(=O)(=O)C1=NN2C(=N)/C(=C\c3ccc(OS(=O)(=O)c4ccccc4)c(OC)c3)C(=O)N=C2S1	CHT inh -5.35 (no result: ANO1 activ)
Cc1ccc(OCC(O)CNC(C)c2ccccc2)cc1C (stereo not given)	none
COc1cc(/C=C2\C(=N)N3N=C(N4CCOCC4)SC3=NC2=O)ccc1OC(=O)c1ccccc1	TMEM16A inh 100
Cc1ccc(S(=O)(=O)Oc2ccc(/C=C3\C(=N)N4N=C(S(C)(=O)=O)SC4=NC3=O)cc2)cc1	CHT inh -6.39
COC(=O)c1c(C)cccc1C1CN=NC12Cc1ccccc1C2=O (stereo not given)	ANO1 activ -7.4 (no result: TMEM16A inh, CHT PAM, CHT inh)
CCOC(=O)c1c(CC(C)C)csc1NC(=O)CCl	none
CC(=O)c1csc(COc2ccccc2)n1	none
Cc1ccccc1-c1cc(C(=O)NCc2cccs2)nn1CC1CC(c2cccc([N+](=O)[O-])c2)=NO1 (stereo not given)	none
CN(Cc1cc2ccccc2[nH]c1=O)C(=O)c1cccs1	none
CCN(CC)CCCCCOc1ccccc1OC	TMEM16A inh 25
O=C(c1ccccc1[N+](=O)[O-])N1CCCN(C(=O)c2ccccc2[N+](=O)[O-])CC1	none
O=C(NCc1ccc2c(c1)OCO2)C1CCN(S(=O)(=O)c2ccc(Br)s2)CC1	ANO1 activ -6.9
CCc1cc(=O)oc2c(C)c(OCC(=O)NCc3ccccn3)ccc12	none
CC1(C)CC[C@]2(C(=O)n3ccnc3)CC[C@]3(C)[C@H](C(=O)C=C4[C@@]5(C)C=C(C#N)C(=O)C(C)(C)[C@@H]5CC[C@]43C)[C@@H]2C1	ANO1 activ -15 (no result: TMEM16A inh, CHT PAM, CHT inh)
COc1ccc(-n2nc(C(=O)NCCCN3CCOCC3)c3ccccc3c2=O)c(OC)c1	none
CCONc1ncnc2nonc12	none
O=C(NCc1ccc2c(c1)OCO2)C1CCN(S(=O)(=O)c2cccs2)CC1	none
CCOc1ccccc1N1Cc2ccccc2C1	ANO1 activ -5.5
CNc1nc(-c2ccccn2)nnc1-c1ccccc1	none
Cc1ccc(S(=O)(=O)Nc2cccnc2)cc1C	none
Clc1ccc(CSC2=NCCCN2)cc1Cl	none
CN(C)S(=O)(=O)c1cccc(NC(=S)Nc2cc(Cl)cc(Cl)c2)c1	TMEM16A inh 100
CCN1CCN(CCCNC(=O)c2ccc3c(c2)NC(=O)c2ccccc2S3)CC1	none
C/C(=N\Nc1cc(N2CCCCC2)nc(C)n1)c1ccc(Br)cc1	none
Cc1ccn2cc(-c3cccc(NC(=O)C(C)C)c3)nc2c1	none
CCOC(=O)c1nnn(-c2nonc2N)c1CN1CCCCCC1	none
Cc1ccc(S(=O)(=O)N2[C@@H](c3cccc(Cl)c3)C(C(=O)O)=CC[C@H]2c2ccc(Cl)cc2)cc1	TMEM16A inh 100
CSc1nc2cc(Oc3cccc(Cl)c3Cl)c(Cl)cc2[nH]1	TMEM16A inh 100
COC(=O)/C(=C/c1ccc(OC)cc1)NC(=O)c1ccco1	none
O=C(CN1CCC(c2nc3ccccc3s2)CC1)N1CCCCC1	none
CC(C)C[C@H](NC(=O)[C@H](Cc1ccccc1)n1c(=O)[nH]c2ccccc2c1=O)C(=O)N1CCC(C(=O)O)CC1	ANO1 activ -13
Cc1ccc(C)n1CCN1CCN(C(=O)c2ccco2)CC1	none
COc1ccc(NC(=S)NNc2ccc([N+](=O)[O-])cc2S(=O)(=O)Nc2ccc(C)cc2C)cc1	TMEM16A inh 100
CC(C)(C)c1ccc(/C=C2\Oc3cc(O)ccc3C2=O)cc1	none
c1ccc(CN2CCN(c3nc(N4CCOCC4)c4ccccc4n3)CC2)cc1	none
COc1cccc(/C=C2/C(=O)NN(c3ccc(Br)cc3)C2=O)c1O	CHT inh -6.85
Cc1c(O)cc2c(c1O)C(=O)CC(c1ccccc1)O2 (stereo not given)	TMEM16A inh 100, ANO1 activ -6.48
CC(=O)N1c2c(cc(Br)cc2S(=O)(=O)N2CCN(c3ccccc3F)CC2)CC1C (stereo not given)	TMEM16A inh 25
CCc1ccc(NC(=O)Cn2cnc3c(=O)n(C)c(=O)n(C)c32)cc1	none
O=[N+]([O-])c1ccc(N=Nc2c(Cl)cc(O)cc2Cl)cc1	TMEM16A inh 100, ANO1 activ -5.23
O=C(Nc1ccccc1)c1ccccc1NS(=O)(=O)c1ccc(Cl)s1	TMEM16A inh 100
COc1cc(NC(=O)NS(=O)(=O)c2ccc(C)cc2)cc(OC)c1	none
Cc1[nH]n(C(N)=S)c(=O)c1N=Nc1cccc([N+](=O)[O-])c1C	TMEM16A inh 25
CC(C)(c1ccccc1)c1ccc(OCC(O)CNC2CCN(Cc3ccccc3)CC2)cc1 (stereo not given)	TMEM16A inh 100
O=C(Nc1ccc(Cl)c([N+](=O)[O-])c1)C(Sc1ccccc1)c1ccccc1 (stereo not given)	TMEM16A inh 100
COc1ccc(CC(=O)Nc2ccccc2Oc2ccccc2)cc1	CHT inh -6.19 (no result: ANO1 activ)
CN(C)CCSc1nc(N)c2c3c(sc2n1)CN(C)CC3	CHT inh -8.01
O=C(COC(=O)C1CC(O)CN1S(=O)(=O)c1ccc(Cl)cc1)c1ccccc1 (stereo not given)	none
COc1ccc(NC(=O)NS(=O)(=O)c2ccc(C)cc2)cn1	ANO1 activ -7.53
CCOc1ccc(-n2cc(C(=O)c3cc(Cl)ccc3O)cc(C#N)c2=O)cc1	TMEM16A inh 25
COc1cccc(C2c3c(oc4ccc(Cl)cc4c3=O)C(=O)N2c2cc(C)on2)c1OC (stereo not given)	none
CSc1ccc(CN(C)C(=O)c2cccc(S(=O)(=O)NCc3ccccc3)c2)cc1	TMEM16A inh 100
COc1ccc(CNC(=O)C(c2ccco2)N(C(=O)CNS(=O)(=O)c2ccccc2)c2ccccc2C)cc1 (stereo not given)	TMEM16A inh 25
